# Where “and” joins values, the source holds several entries; their conditions need not be identical. Identical values can stand only once.
# Assay: HSE-luciferase reporter activators – cell-based (AID 1611)
# Settings: human cells, HSE-luciferase heat shock reporter; stronger effect = higher value
row,SMILES,fold change
1,COC1=C2C[C@@H](C)C[C@H](OC)[C@H](O)[C@@H](C)/C=C(\C)[C@@H](OC(N)=O)[C@H](OC)/C=C\C=C(/C)C(=O)NC(=CC1=O)C2=O,1.05
2,OCC(O)CN1CCN(c2ccccc2)CC1 (stereo not given),0.82
3,CC[C@H]1OC(=O)[C@H](C)[C@@H](O[C@H]2C[C@@](C)(OC)[C@@H](O)[C@H](C)O2)[C@H](C)[C@@H](O[C@@H]2O[C@H](C)C[C@H](N(C)C)[C@H]2O)[C@](C)(O)C[C@@H](C)C(=O)[C@H](C)[C@@H](O)[C@]1(C)O,0.93
4,O=C1C[C@@H](c2ccc(O)cc2)Oc2cc(O)cc(O)c21,0.8
5,CC(C)Oc1ccc2c(=O)cc(-c3ccccc3)oc2c1,1.28
6,CCOc1ccc2c(c1)C(C)=CC(C)(C)N2,1.18
7,CCN(CCCCOC(=O)c1ccc(OC)c(OC)c1)C(C)Cc1ccc(OC)cc1 (stereo not given),1.27
8,CC12CC3CC(C)(C1)CC(N)(C3)C2,0.96
9,CC(C)NCC(O)COc1ccc(CC(N)=O)cc1 (stereo not given),0.76
10,CCN1CCCC(OC(=O)C(c2ccccc2)c2ccccc2)C1 (stereo not given),0.74
11,CN1C(C(=O)Nc2ccccn2)=C(O)c2sccc2S1(=O)=O,0.84
12,Cc1c(C(N)=O)cc([N+](=O)[O-])cc1[N+](=O)[O-],1.05
13,CC(C)[N+]1(C)C2CC[C@@H]1CC(OC(=O)C(CO)c1ccccc1)C2 (stereo not given in full),0.91
14,CC(C)(C)NCC(O)c1cc(O)cc(O)c1 (stereo not given),0.99
15,COCCc1ccc(OCC(O)CNC(C)C)cc1 (stereo not given),0.6
16,CC(Cc1ccc(O)c(O)c1)(NN)C(=O)O (stereo not given),1.02
17,CO[C@@H]1[C@@H](OC(N)=O)[C@@H](O)[C@H](Oc2ccc3c(O)c(NC(=O)c4ccc(O)c(CC=C(C)C)c4)c(=O)oc3c2C)OC1(C)C,1.06
18,c1ccc2[nH]c(-c3cscn3)nc2c1,0.81
19,CCc1cc(C(N)=S)ccn1,0.94
20,Nc1ncn([C@@H]2O[C@H](CO)[C@@H](O)[C@H]2O)c(=O)n1,1.3

row,SMILES,fold change
1,CC1(C)S[C@@H]2C(N3C(=O)[C@@H](c4ccccc4)NC3(C)C)C(=O)N2[C@H]1C(=O)O (stereo not given in full),1.12
2,CCCCNc1cc(C(=O)O)cc(S(N)(=O)=O)c1Oc1ccccc1,1.03
3,CN1C2CC(OC(=O)[C@H](CO)c3ccccc3)C[C@H]1[C@H]1OC21 (stereo not given in full),1.34
4,CN1C2CC[C@H]1CC(OC(=O)C(O)c1ccccc1)C2 (stereo not given in full),1.12
5,CC(=O)OCC(=O)[C@@]1(O)CCC2C3CCC4=CC(=O)CC[C@]4(C)C3C(=O)C[C@@]21C (stereo not given in full),0.62
6,CCCN(CCC)S(=O)(=O)c1ccc(C(=O)O)cc1,0.78
7,CC(C)NCC(O)COc1cccc2ccccc12 (stereo not given),0.95
8,Nc1cc(-c2ccncc2)c[nH]c1=O,1.16
9,NCCCC(N)CC(=O)NCC1NC(=O)C(CO)NC(=O)C(N)CNC(=O)C(C2CCN=C(N)N2)NC(=O)/C(=C/NC(N)=O)NC1=O (stereo not given),0.59
10,CC(=O)N(O)CCCCCNC(=O)CCC(=O)N(O)CCCCCNC(=O)CCC(=O)N(O)CCCCCN,0.7
11,Nc1ccc(S(=O)(=O)Nc2ccnn2-c2ccccc2)cc1,0.94
12,CC(Cc1cccc(C(F)(F)F)c1)NCCOC(=O)c1ccccc1 (stereo not given),1.03
13,Cn1c(=O)[nH]c2ncn(C)c2c1=O,1.88
14,C=Cc1c(C)c2cc3[nH]c(cc4nc(cc5nc(cc1[nH]2)C(C)=C5CCC(=O)O)C(CCC(=O)O)=C4C)c(C)c3C=C,1.09
15,CN[C@@H]1[C@H](OC2[C@H](O[C@H]3[C@H](O)[C@@H](O)[C@H](N=C(N)N)[C@@H](O)[C@@H]3N=C(N)N)O[C@@H](C)[C@]2(O)C=O)O[C@@H](CO)[C@H](O)[C@H]1O (stereo not given in full),1.17
16,CC1CCC(NC(=O)N(CCCl)N=O)CC1 (stereo not given),0.95
17,NC[C@@H]1O[C@H](O[C@@H]2[C@@H](CO)OC(O[C@@H]3[C@@H](O)[C@H](N)C[C@H](N)[C@H]3OC3O[C@H](CN)[C@@H](O)[C@H](O)[C@H]3N)[C@@H]2O)[C@H](N)[C@@H](O)[C@@H]1O (stereo not given in full),0.96
18,CCC1(C)CC(=O)NC1=O (stereo not given),1.19
19,NCCCCCCNS(=O)(=O)c1cccc2c(Cl)cccc12,1.18 and 0.78
20,O=C1c2ccc(O)c(O)c2C(=O)c2c(O)ccc(O)c21,0.67

# Reference: PubChem BioAssay AID1611 (NINDS Approved Drug Screening Program, 2009)
